Test [1] can be described thus: Nuclear factor erythroid 2-related factor 2/antioxidant responsive element (Nrf2/ARE) small molecule agonists: qHTS cell viability counter screen in human keratinocytes (AID 1919968; active = well fitted curve in the direction sought with a large enough effect in the repeat runs; an effect the other way counts as inactive or inconclusive; also: nearly all actives have a fitted effect of over 55% in size; also: potency is read from the fitted curve at half-maximal effect). The procedure, abridged: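 KeratinoSens HaCaT cells, 1,500/well, preincubated 5 h, then exposed to compounds in DMSO for 23 h at 37 C/5% CO2. Viability read as CellTiter-Fluor fluorescence after 1 h, in the same wells as the ARE-luciferase read.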
On the technique in general: qHTS replaces the single test concentration by a dilution series.

Test [2] in a line: Nuclear factor erythroid 2-related factor 2/antioxidant responsive element (Nrf2/ARE) small molecule agonists: luciferase reporter gene qHTS assay in human keratinocytes (AID 1919969). Also: nearly all actives have a fitted effect of over 35% in size. Also: potency is read from the fitted curve at half-maximal effect. In general terms: In a reporter assay the amount or activity of a reporter protein is the signal.
Test [3] has as its target Gonadotropin-releasing hormone receptor (Homo sapiens) (UniProt P30968). As to the kind of experiment: Human gonadotropin-releasing hormone receptor (GnRHR) small molecule agonists, calcium flux assay in GnRHR-HEK293 cells (AID 1920063). Also: nearly all actives have a fitted effect of over 35% in size. The procedure, abridged:
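HEK293 cells stably expressing human GnRHR were dye-loaded for 1 h at 37 C. Compound was added in agonist mode and fluorescence (Ex/Em 480/540) recorded kinetically for 3 min. Fifteen concentrations, triplicates.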
For orientation: Calcium assays in cells follow changes in intracellular calcium, usually with a dye or a luminescent sensor.

The target in test [4] is KiSS-1 receptor (Homo sapiens) (UniProt Q969F8). As to the kind of experiment: Human kisspeptin (KISS1R) small molecule agonists, calcium flux assay in KISS1R-HEK293 cells (AID 1920064; active = well fitted curve in the direction sought with a large enough effect in the repeat runs; an effect the other way counts as inactive or inconclusive). The procedure, abridged: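 HEK293 cells stably expressing human KISS1R were loaded with calcium dye for 1 h at 37 C, then given compound; fluorescence (Ex/Em 480/540) was read kinetically for 3 min. Fifteen concentrations, triplicate.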

Test [5] can be described thus: G protein-coupled receptor (GPCR) small molecule agonists, calcium flux assay: HEK293 wild type cell line counter screen (AID 1920065). The procedure, abridged: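 Wild-type HEK293 cells plated 18 h, loaded with calcium dye 1 h at 37 C, then compounds added in agonist mode (ATP as positive control). Kinetic fluorescence Ex/Em 480/540 recorded 3 min at 1 sec intervals; 15 concentrations, triplicate.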

The nature of test [6]: p53 small molecule agonists, cell-based qHTS assay with human liver microsomes (AID 1963577). The procedure, abridged: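 Cells carrying a p53-responsive bla reporter were rested 5 h (37 C, 5% CO2) before compound transfer. Human liver microsomes plus NADPH, 0.5 mg/mL final apiece, supplied metabolism during the 16 h 37 C exposure.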
A short description of test [7]: p53 small molecule agonists, cell-based qHTS assay with rat liver microsomes (AID 1963578). The procedure, abridged: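 Fluorescence from a beta-lactamase reporter under a p53 response element was measured after cells had been incubated 16 h at 37 C with test compound and rat liver microsomes plus NADPH (0.5 mg/mL final each).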
The nature of test [8]: p53 small molecule agonists, cell-based qHTS assay with human liver microsomes: qHTS cell viability counter screen (AID 1963579). Also: nearly all actives have a fitted effect of over 45% in size. The procedure, abridged:
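Seed p53RE-bla cells at 4,000 per well; incubate 5 h at 37 C; add compound, human liver microsomes and NADPH; incubate 16 h at 37 C; add CellTiter-Glo; after 30 min at room temperature, read luminescence.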

A short description of test [9]: p53 small molecule agonists, cell-based qHTS assay with rat liver microsomes: qHTS cell viability counter screen (AID 1963580). Also: nearly all actives have a fitted effect of over 45% in size. The procedure, abridged: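 p53RE-bla HCT-116 cells were exposed 16 h at 37 C to compounds with rat liver microsomes (0.5 mg/mL) and NADPH (0.5 mg/mL). Viability was measured in the same wells as ATP content by CellTiter-Glo luminescence.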

Test [10] can be described thus: p53 small molecule agonists, cell-based qHTS assay: qHTS cell viability counter screen (AID 1963581). Also: nearly all actives have a fitted effect of over 45% in size. The procedure, abridged:
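p53RE-bla HCT-116 cells, compounds added 5 h after plating and incubated 16 h at 37 C. Cytotoxicity measured in the same wells as intracellular ATP by CellTiter-Glo luminescence after 30 min at room temperature.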

Test [11] concerns the target 5-hydroxytryptamine receptor 2A (Homo sapiens) (UniProt P28223). In words: 5-hydroxytryptamine receptor 2A (HTR2A) small molecule antagonists, cell-based qHTS assay (AID 1963586). Also: nearly all actives have a fitted effect of over 45% in size. The procedure, abridged: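 Antagonist-mode intracellular calcium assay: DOI (4 nM) added after 5 min compound pre-incubation at room temperature to dye-loaded HTR2A-CHO cells. Fluorescence followed for 3 min, sampled every second.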

The target is the same in test [12]. As to the kind of experiment: 5-hydroxytryptamine receptor 2A (HTR2A) small molecule agonists, cell-based qHTS assay (AID 1963587). Also: nearly all actives have a fitted effect of over 30% in size. Also: potency is read from the fitted curve at half-maximal effect. The procedure, abridged: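 CHO cells stably expressing human HTR2A, plated 18 h, loaded with calcium dye 1 h at 37 C. Agonist mode: compounds added and intracellular calcium fluorescence recorded kinetically for 2 min at 1 sec intervals.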

Test [13] has as its target Muscarinic acetylcholine receptor M1 (Homo sapiens) (UniProt P11229). As to the kind of experiment: Cholinergic receptor muscarinic 1 (CHRM1) small molecule antagonists, cell-based qHTS assay (AID 1963588). Also: nearly all actives have a fitted effect of over 40% in size. Also: potency is read from the fitted curve at half-maximal effect. The procedure, abridged: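 CHRM1-CHO calcium-flux assay, antagonist mode. Cells were seeded 18 h, dye-loaded 1 h at 37 C and given compound for 5 min at RT, then acetylcholine was added at 50nM. FDSS fluorescence was read 3 min; 15 concentrations, three runs.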

Test [14] shares this target. In words: Cholinergic receptor muscarinic 1 (CHRM1) small molecule agonists, cell-based qHTS assay (AID 1963589). Also: nearly all actives have a fitted effect of over 35% in size. The procedure, abridged:
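CHO cells stably expressing human CHRM1 were loaded with calcium dye for 1 h at 37 C, then compound was added in agonist mode. Intracellular calcium fluorescence was followed kinetically at 1 s intervals. Fifteen concentrations were tested in three independent runs.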

The target in test [15] is Beta-2 adrenergic receptor (Homo sapiens) (UniProt P07550). As to the kind of experiment: Adrenergic beta2 receptor (ADRB2) small molecule antagonists, cell-based qHTS assay (AID 1963592). Also: nearly all actives have a fitted effect of over 50% in size. Also: potency is read from the fitted curve at half-maximal effect. The procedure, abridged: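 Cells (CHO, stable ADRB2 overexpression) incubated 18-20hr at 37C; compounds added from DMSO; agonist mix (1nM isoproterenol, 100uM IBMX, 25uM Ro-20-1724) added; 0.5hr RT; d2-cAMP and anti-cAMP-cryptate added; 1hr RT; 665/615 nm read.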

Test [16] addresses D(2) dopamine receptor (Homo sapiens) (UniProt P14416). As to the kind of experiment: Dopamine D2 receptor (DRD2) small molecule agonists, cell-based qHTS assay (AID 1963594). Also: nearly all actives have a fitted effect of over 35% in size. The procedure, abridged:
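HEK293 cells stably expressing human DRD2, pre-treated with PDE inhibitor Ro20-1724 (0.1 mM final) and compound 10 min at room temperature, then stimulated with NKH477 (200nM […]) for 30 min. cAMP read by HTRF (665/620 nm).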

Test [17] shares this target. As to the kind of experiment: Dopamine D2 receptor (DRD2) small molecule antagonists, cell-based qHTS assay (AID 1963595; active = well fitted inhibition curve with a large enough effect in the signal ratio in the repeat runs, with a control signal flat; the % refers to the signal ratio). The procedure, abridged: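 In this cell-based antagonist screen, compounds act for 10 min at room temperature before a 30 min challenge with 12 nM quinpirole and 200 nM NKH477. cAMP is quantified by HTRF competition in DRD2-HEK293 cells containing 0.1 mM Ro20-1724.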

Test [18] can be described thus: cAMP Responsive Elements (CRE) small molecule antagonists, cell-based qHTS assay (AID 1963591; active = well fitted inhibition curve with a large enough effect in the signal ratio in the repeat runs, not every such curve was filed as active; the % refers to the signal ratio). The procedure, abridged:
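CRE-bla HEK293T cells plated 18 h, then given compound plus NKH477 at 0.25 uM final for 3 h at 37C. Beta-lactamase reporter read with LiveBLAzer B/G FRET substrate after 2 h at room temperature.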

Test [19] concerns the target Beta-2 adrenergic receptor (Homo sapiens) (UniProt P07550). In words: Adrenergic beta2 receptor (ADRB2) small molecule agonists, cell-based qHTS assay (AID 1963593).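 Also: CHO cells stably overexpressing human ADRB2.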 The procedure, abridged: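 CHO cells stably over-expressing ADRB2 were plated overnight at 37C, then dosed with compounds plus a stimulation mix containing 100uM IBMX and 25uM Ro-20-1724 for 0.5hr at room temperature. cAMP was measured by HTRF competition, 1hr.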

The nature of test [20]: cAMP Responsive Elements (CRE) small molecule agonists, cell-based qHTS assay (AID 1963590). The procedure, abridged: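 CRE-bla HEK 293T cells, 2,000/well in DMEM with 10% dialyzed FBS and 25 mM HEPES, pre-incubated 18 h at 37 C, then exposed to compound 3 h at 37 C. Beta-lactamase reporter read with LiveBLAzer B/G FRET substrate after 2 h at room temperature.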

Records with an inconclusive call do not appear. Calls of active or inactive are those of the source. Unless noted, calls follow the shape of the full dose curve.

Sequence of Gonadotropin-releasing hormone receptor (Homo sapiens) (P30968 whole entry, looked up): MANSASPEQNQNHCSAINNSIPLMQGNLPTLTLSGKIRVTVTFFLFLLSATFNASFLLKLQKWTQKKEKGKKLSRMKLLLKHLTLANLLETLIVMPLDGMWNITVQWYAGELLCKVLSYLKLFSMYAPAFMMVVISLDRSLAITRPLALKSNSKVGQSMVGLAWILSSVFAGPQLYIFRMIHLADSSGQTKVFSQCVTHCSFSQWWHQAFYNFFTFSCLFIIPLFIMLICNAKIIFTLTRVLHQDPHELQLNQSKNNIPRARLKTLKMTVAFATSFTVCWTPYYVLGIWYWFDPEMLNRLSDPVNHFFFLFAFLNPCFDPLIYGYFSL
Sequence of D(2) dopamine receptor (Homo sapiens) (P14416 whole entry, looked up): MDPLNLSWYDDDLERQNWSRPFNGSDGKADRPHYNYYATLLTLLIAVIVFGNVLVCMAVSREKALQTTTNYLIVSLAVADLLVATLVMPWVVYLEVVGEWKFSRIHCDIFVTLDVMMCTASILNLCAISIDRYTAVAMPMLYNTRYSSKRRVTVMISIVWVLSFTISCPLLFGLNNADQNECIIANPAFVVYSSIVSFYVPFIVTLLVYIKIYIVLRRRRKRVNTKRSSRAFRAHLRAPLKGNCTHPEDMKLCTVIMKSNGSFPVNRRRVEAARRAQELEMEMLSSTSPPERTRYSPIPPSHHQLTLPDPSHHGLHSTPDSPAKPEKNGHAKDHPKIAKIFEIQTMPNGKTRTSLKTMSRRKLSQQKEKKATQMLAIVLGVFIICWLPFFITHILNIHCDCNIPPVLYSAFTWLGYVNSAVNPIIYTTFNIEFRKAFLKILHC
Sequence of 5-hydroxytryptamine receptor 2A (Homo sapiens) (P28223 whole entry, looked up): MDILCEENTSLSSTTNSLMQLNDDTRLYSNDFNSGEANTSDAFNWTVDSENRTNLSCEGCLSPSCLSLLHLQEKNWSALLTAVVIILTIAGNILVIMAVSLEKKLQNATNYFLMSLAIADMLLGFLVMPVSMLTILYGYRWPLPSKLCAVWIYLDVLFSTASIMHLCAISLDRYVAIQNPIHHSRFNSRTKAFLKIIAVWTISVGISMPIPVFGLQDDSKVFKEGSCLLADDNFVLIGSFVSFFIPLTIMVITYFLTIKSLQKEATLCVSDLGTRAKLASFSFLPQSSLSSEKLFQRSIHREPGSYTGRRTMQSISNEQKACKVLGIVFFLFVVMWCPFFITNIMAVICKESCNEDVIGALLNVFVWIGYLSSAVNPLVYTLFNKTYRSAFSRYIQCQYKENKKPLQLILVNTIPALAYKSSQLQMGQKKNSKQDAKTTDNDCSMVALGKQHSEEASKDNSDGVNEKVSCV
Sequence of KiSS-1 receptor (Homo sapiens) (Q969F8 whole entry, looked up): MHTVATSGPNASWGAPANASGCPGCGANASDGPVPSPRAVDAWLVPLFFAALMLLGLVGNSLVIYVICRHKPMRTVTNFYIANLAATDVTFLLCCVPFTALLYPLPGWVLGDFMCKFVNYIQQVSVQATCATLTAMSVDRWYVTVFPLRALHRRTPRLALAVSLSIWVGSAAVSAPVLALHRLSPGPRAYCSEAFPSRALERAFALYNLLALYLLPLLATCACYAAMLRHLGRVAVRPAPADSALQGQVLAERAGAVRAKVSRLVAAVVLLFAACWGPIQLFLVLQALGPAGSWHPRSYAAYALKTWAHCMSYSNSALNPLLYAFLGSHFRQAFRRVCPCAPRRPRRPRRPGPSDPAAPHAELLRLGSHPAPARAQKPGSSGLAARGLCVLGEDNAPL
Sequence of Beta-2 adrenergic receptor (Homo sapiens) (P07550 whole entry, looked up): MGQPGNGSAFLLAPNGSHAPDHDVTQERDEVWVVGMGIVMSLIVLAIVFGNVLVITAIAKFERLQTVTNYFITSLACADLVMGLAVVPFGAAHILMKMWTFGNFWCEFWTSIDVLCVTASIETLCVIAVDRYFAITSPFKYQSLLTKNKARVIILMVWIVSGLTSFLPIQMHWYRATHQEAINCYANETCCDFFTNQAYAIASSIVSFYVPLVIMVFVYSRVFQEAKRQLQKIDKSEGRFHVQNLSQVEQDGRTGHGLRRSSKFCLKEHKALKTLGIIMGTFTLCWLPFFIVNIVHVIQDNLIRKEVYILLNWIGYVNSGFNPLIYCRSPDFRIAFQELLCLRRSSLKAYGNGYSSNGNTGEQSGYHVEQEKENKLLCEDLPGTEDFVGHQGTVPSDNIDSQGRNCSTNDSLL
Sequence of Muscarinic acetylcholine receptor M1 (Homo sapiens) (P11229 whole entry, looked up): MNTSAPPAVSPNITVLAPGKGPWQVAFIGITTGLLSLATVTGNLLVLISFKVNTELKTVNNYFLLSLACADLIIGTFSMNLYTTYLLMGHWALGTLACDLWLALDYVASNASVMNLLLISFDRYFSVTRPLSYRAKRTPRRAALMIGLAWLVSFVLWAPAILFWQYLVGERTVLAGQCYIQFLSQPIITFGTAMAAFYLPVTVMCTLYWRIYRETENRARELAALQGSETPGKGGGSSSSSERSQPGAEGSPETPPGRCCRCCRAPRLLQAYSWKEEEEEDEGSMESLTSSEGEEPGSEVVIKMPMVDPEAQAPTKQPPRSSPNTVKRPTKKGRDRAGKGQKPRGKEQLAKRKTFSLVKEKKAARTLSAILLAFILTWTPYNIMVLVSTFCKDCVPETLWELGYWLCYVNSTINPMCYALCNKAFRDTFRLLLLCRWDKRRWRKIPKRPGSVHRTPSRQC

On to `CC1=NC(C)OC1C` (configuration not stated), for which the Potency entry in test [1], in [3], in test [6], in test [7], in test [8] and in test [9] was “inactive” throughout. For the same molecule, the Potency result in test [10], in test [11], in [12], in test [13], in test [14] and in test [15] was “inactive” each time. In addition, the Potency result in test [16] and in test [17] was “inactive” throughout. For the same molecule, the Potency in test [2] is 61.1 µM (active). The result in test [4] and in [5] was inactive.

For `CC(=O)c1ccc2ccc3ccccc3c2c1`, the Potency entry in test [1], in test [2], in [3], in [6], in test [7] and in test [8] was “inactive” each time. In addition, the Potency result in test [9], in [10], in test [11], in [12], in [13] and in [14] was “inactive” in each case. In addition, the Potency entry in test [18], in test [15], in [16] and in [17] was “inactive” throughout. The result in [4] and in test [5] was inactive.

Regarding `CC(=O)Oc1cc2c(s1)CCN(C(C(=O)C1CC1)c1ccccc1F)C2` (configuration not stated), the Potency entry in [1], in test [2], in test [3], in test [6], in test [7] and in test [8] was “inactive” throughout. Besides, the Potency result in [9], in test [10], in test [11], in test [12], in [13] and in test [14] was “inactive” throughout. The Potency result in [15], in [16] and in test [17] was “inactive” throughout. Moreover, the outcome in test [4] and in test [5] was inactive.

For `COCCCCCCCCOCCC[Si](C)(O[Si](C)(C)C)O[Si](C)(C)C`, the Potency in test [1] was 61.1 µM (active). The Potency entry in [2], in test [3], in test [6], in test [7], in test [8] and in test [9] was “inactive” in each case. Also, the Potency result in test [10], in test [11], in test [12], in test [13], in test [14] and in test [15] was “inactive” in each case. Besides, the Potency entry in test [19], in test [16] and in test [17] was “inactive” throughout. For the same molecule, the result in test [4] and in [5] was inactive.

On to `O[C@@H](COc1cccc2ncccc12)CN1CCN(C2c3ccccc3[C@@H]3[C@H](c4ccccc42)C3(F)F)CC1` (some centres not stated), for which the Potency entry in test [1], in [2], in [3], in [6], in test [7] and in test [8] was “inactive” in each case. Besides, the Potency entry in test [9], in [10], in test [12], in test [14], in test [15] and in test [17] was “inactive” throughout. In addition, the outcome in test [4] and in test [5] was inactive. The Potency in test [13] was 3.65 µM (active).

With `CCN(CCCCOC(=O)c1ccc(OC)c(OC)c1)C(C)Cc1ccc(OC)cc1` (configuration not stated), the Potency entry in [1], in test [2], in test [3], in test [6], in test [7] and in [8] was “inactive” in each case. Besides, the Potency entry in test [9], in test [10], in [14], in [20], in test [16] and in test [17] was “inactive” in each case. The outcome in [4] and in test [5] was inactive. The Potency was 12 µM (active) in [12], 0.163 µM (active) in [13] and 13.3 µM (active) in [15].

These data come from PubChem BioAssay (Tox21).
